Bioassay records: PubChem, Broad Institute
HSF1 inhib – HSF1 inhibition; NIH3T3-HGL HSE-luciferase, MG132-induced, luminescence 8 h; active compounds read low; activity change, negative = inhibition, % at 7.5 µM (by protocol); actives 0.77% (n = 300,000);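 active = more than half of replicate wells show activity change below -50%, luminescence cut by over half; inconclusive = some wells, but at most half, below -50%; inactive = no replicate well below -50%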;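 note: luciferase reports HSF-1 transcriptional activity via heat shock element; 0% = median of DMSO wells and -100% = zero luminescence signal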
esBAF inh – SWI/SNF esBAF complex inhibition. mouse ES cells, Bmi1-luciferase knock-in reporter, 24 h; 100% = twice the neutral-well signal. reporter increase, % at 12.5 µM. actives 2% (n = 350,000). AID 602393; in the data active = activation above about 40%; inconclusive = no clear call, values can overlap the other calls;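 note: 0% = median of the plate's neutral control wells and 100% = double that signal; a rise in the Bmi1 reporter signal indicates esBAF inhibition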
Vif inh – HIV Vif inhibition; AID 602346; actives 0.35% (n = 340,000); inhibition, % at 7.49 µM; HEK293T cells, Vif self-association by quenched fluorescence, imaging, 24 h; in the data active = inhibition above about 50%, passing the limit was not always enough; inconclusive = no clear call, values can overlap the other calls; inactive = below about 31%
HSF-1 act – increases HSF-1 driven luciferase reporter signal; NIH3T3-HGL HSF-1 luciferase reporter, MG132, 8 h; 100% = twice DMSO control signal; activation, % at 9 µM; actives 1.7% (n = 300,000);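 active = mean replicate activation of at least 50% with a set share of replicates each reaching 50%; inconclusive = only one of those two conditions met; inactive = mean below 50% and too few replicates reaching it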;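 note: 0% = median of the neutral control wells and 100% = twice that signal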
The depositor's hits bear a star; ? = inconclusive; . = no result given; ! = not confirmed by another sample. Shown are actives, neighbours in structure and some others; about 3.4% of the full set was active somewhere.

SMILES	HSF1 inhib	esBAF inh	Vif inh	HSF-1 act
C[C@H]1CN([C@@H](C)CO)C(=O)c2cc(-c3ccc(F)cc3)cnc2O[C@H]1CN(C)Cc1cncnc1	.	-8	.	.
Cc1ccc(OCc2nnc(SCC(=O)Nc3cccc4ccccc34)n2-c2ccccc2)cc1	26	1	-1	73*
O=C(Nc1ccc(-c2nc3ccc(NC(=O)c4cccs4)cc3[nH]2)cc1)c1cccs1	5	.	80*	2
N/C(=N\OC(=O)Cc1ccc(Cl)cc1)c1ccccn1	6	47*	5	8
Cc1cc(C(=O)CSc2nc3ccccc3o2)c(C)n1C1CC1	18	36	24	63*
COc1ccc(C(CC(=O)N2CCCCC2)c2c(O)cc(OC)cc2OC)cc1 (centres undefined)	11	0	-8	1
CC(C)(C)c1ccc(C(=O)CC(Sc2ccc(Cl)cc2)C(=O)O)cc1 (centres undefined)	57	.	1	56*
Cc1noc(C)c1NC(=O)N(C)C[C@@H]1OCCCC[C@H](C)Oc2ccc(NS(=O)(=O)c3ccc(Cl)cc3)cc2C(=O)N([C@H](C)CO)C[C@@H]1C	.	1	.	.
CN(C)c1ccc(CC(=O)c2nc3ccccc3s2)cc1	28	.	-2	56*
CN1c2ccc(C#Cc3cccnc3)cc2[C@@H]2[C@@H](CCN2C(=O)Cc2cccnc2)[C@H]1CO	.	2	.	.
CCOc1ccc(-c2cn3ccccc3n2)cc1[N+](=O)[O-]	24	.	-7	55*
C[C@H]1CN([C@@H](C)CO)C(=O)c2cc(NC(=O)Nc3ccc(F)cc3)ccc2O[C@@H]1CN(C)C(=O)NC1CCCCC1	.	6	.	.
COc1ccc2c(c1)c(C(=O)N/N=C/c1ccccc1Cl)c(C)n2C	16	-1	-5	56*
CCNC(=O)[C@@H]1[C@@H](CO)[C@@H]2Cn3c(ccc(-c4ccccc4F)c3=O)[C@@H]2N1CC	.	-5	.	.
CCOC(=O)/C(C#N)=C/c1cc(C)n(-c2ccc(Br)cc2)c1C	0	.	.	-14
CCOC(=O)c1ccc(Nc2ncnc3nc[nH]c23)cc1	-75*	27	4	-78
COc1ccc(Br)cc1CNC(=O)CCN1C(=O)COc2ccccc21	-67*	-5	-1	-74
O=C(COC(=O)c1ccccc1[N+](=O)[O-])c1ccc2c(c1)OCO2	-66*	-11	-2	-70
Cc1cccc(C)c1OCc1nc2ccccc2c(=O)n1/N=C/c1ccc(OCC(=O)O)cc1	22	.	3	53*
CCOC(=O)c1cc2occc2n1CC(=O)Nc1ccc(OC)cc1OC	7	2	-2	19
Cc1ccc(CNC(=O)C2CCC(=O)N(Cc3ccc(Cl)cc3)C2)cc1F (centres undefined)	16	.	0	56*
O=C(NCCc1ccccc1)c1ccc2c(c1)OCCCO2	-83*	-82	3	-86
C/C(=N\NC(=O)c1nnn(-c2nonc2N)c1C(C)C)c1ccncc1	-51*	6	10	-58
CN(C)CC(CCC(CN(C)C)C(=O)c1ccccc1)C(=O)c1ccccc1 (centres undefined)	-69*	.	5	-63
O=C(N[C@@H]1CC[C@H](CCn2cc(Cc3ccccc3)nn2)O[C@@H]1CO)c1cnccn1	.	-1	.	.
SMILES	HSF1 inhib	esBAF inh	Vif inh	HSF-1 act
O=C(Nc1cccc(-c2ccc(N3CCOCC3)nn2)c1)c1ccccc1Cl	20	54*	11	28
COc1ccc(NC(=O)C2C(=O)N(CCO)C3(C)CC2c2ccccc2O3)cc1 (centres undefined)	6	26*!	7	1
Cc1ccc(C(=O)CC(=O)c2ccccc2C)c(O)c1	4	62*	-4	7
COc1ccc(CNC(=O)c2ccc(CS(=O)(=O)c3ccc(Br)cc3)o2)cc1	-68*	3	2	-74
Cc1cc(C)nc(N2CCCC(C(=O)NCc3cccs3)C2)n1 (centres undefined)	1	-9	-9	-20
COc1ccccc1OCCNC(=O)c1ccc(Br)cc1	33	56*	-7	?
COc1ccc(S(=O)(=O)N(C)C[C@@H]2OCCCC[C@H](C)Oc3ccc(NC(=O)Nc4cccc5ccccc45)cc3C(=O)N([C@@H](C)CO)C[C@H]2C)cc1	.	2	.	.
COc1ccc(NC(=O)c2ccccc2SC)cc1	2	.	31	20
C[C@@H]1CN([C@@H](C)CO)C(=O)c2cccc(NS(=O)(=O)c3ccc(Cl)cc3)c2O[C@@H]1CN(C)Cc1ccc(-c2ccccc2)cc1	.	8	.	.
Cc1cc(-c2nnc(CCC(=O)N(CC3CC3)CC3CCCO3)o2)no1 (centres undefined)	-5	.	33	9
Cc1noc(C)c1NC(=O)Nc1cccc2c1O[C@@H](CN(C)C(=O)NC(C)C)[C@@H](C)CN([C@H](C)CO)C2=O	.	-1	.	.
Cc1cc(F)ccc1NCc1cc2c(cc1[N+](=O)[O-])OCO2	17	-5	.	53*
Cc1ccc(-c2nc(-c3ccncc3)no2)cc1C	29	-14	-2	60*
COCC#Cc1cnc2c(c1)C(=O)N([C@@H](C)CO)C[C@@H](C)[C@H](CN(C)Cc1ccc(-c3ccccc3)cc1)O2	.	-4	.	.
CCOC(=O)c1ccc(Nc2ccc(C(C)=O)cc2)cc1	.	76*	-2	.
O=C(Nc1nccs1)c1ccc(-c2ccc([N+](=O)[O-])cc2)o1	-13	69*	80*	-20
Cc1noc(C)c1S(=O)(=O)Nc1cccc2c1O[C@H](CN(C)Cc1ccc(C(=O)O)cc1)[C@@H](C)CN([C@@H](C)CO)C2=O	.	-3	.	.
Cc1cc(=O)oc2cc(OCc3ccccc3)ccc12	38	26	11	58*
O=[N+]([O-])c1ccc(/C=N/N2CCCCC2)cc1	23	77*	-1	49
COC(=O)c1ccc(COc2ccccc2/C=C(\C#N)C(=O)Nc2c(C)cc(C)cc2C)cc1	68	-29	.	93*
COc1ccc(C(=O)NNC(=O)c2ccc3ccccc3c2)cc1	.	-2	-2	.
O=C(C[C@H]1C[C@H]2c3cc(NC(=O)C4CCOCC4)ccc3O[C@H]2[C@H](CO)O1)NCc1cccnc1	.	1	.	.
COc1ccccc1N1CCN(CC(=O)c2ccc(F)cc2)CC1	1	42*	-4	14
COc1cccc(-c2cc(C(=O)NC3CCCC3)no2)c1	13	.	6	17
COc1cc(/C=C/C(=O)N2CCN(C(=O)/C=C/c3cc(OC)c(OC)c(OC)c3)CC2)cc(OC)c1OC	13	-10	-9	32
COc1cc2c(cc1NC(=O)CSc1ccc(C)cc1)oc1ccccc12	12	.	0	15
O=[N+]([O-])c1ccc(O)c(/C=N/n2c(-c3ccccc3)n[nH]c2=S)c1	4	-4	2	22
CCOCCCn1c(=N)c(S(=O)(=O)c2ccc(C)cc2)cc2c(=O)n3cc(C)ccc3nc21	3	-8	50*	12
Cc1c(N(C)S(=O)(=O)c2cccc(C(=O)NCC3CCCO3)c2)c(=O)n(-c2ccccc2)n1C (centres undefined)	-2	.	0	21
CC(=O)Nc1ccc(S(=O)(=O)Nc2nc3ccccc3nc2Sc2nncn2C)cc1	4	44*	1	22
